# Values joined by “and” are separate entries in the source; they are usually repeats but may differ in a detail not shown here. Equal values may be shown once. Screen size: about 330,000 compounds; about 3,800 (1.2%) were called active. The entries come from a sample that favours actives as a whole. A number with no mark means an inactive call. Rule as the data show it: active = inhibition above about 15%; inconclusive = no clear call, values can overlap the other calls; inactive = below that.
# Target: NAD-dependent protein deacylase sirtuin-5, mitochondrial (Homo sapiens) (UniProt Q9NXA8)
# Assay: SIRT5 desuccinylase inhibitors, primary screen, biochemical, fluorescence imaging, single point, set 5 (AID 652115)
# Conditions: Purified SirT5, succinyl-peptide AMC, trypsin-coupled fluorescence; at 15 µM; hits give high values
# Sequence of NAD-dependent protein deacylase sirtuin-5, mitochondrial (Homo sapiens) (Q9NXA8 whole entry, looked up): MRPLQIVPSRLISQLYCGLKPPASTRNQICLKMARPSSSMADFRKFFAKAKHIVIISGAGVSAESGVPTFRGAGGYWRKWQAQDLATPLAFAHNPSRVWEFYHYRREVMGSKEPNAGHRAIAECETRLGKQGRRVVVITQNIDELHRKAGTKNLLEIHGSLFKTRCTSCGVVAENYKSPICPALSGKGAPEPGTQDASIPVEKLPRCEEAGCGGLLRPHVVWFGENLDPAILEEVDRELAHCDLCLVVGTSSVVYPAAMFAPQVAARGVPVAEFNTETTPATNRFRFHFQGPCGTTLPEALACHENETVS
row,Structure (SMILES),inhibition
1,COc1ccc(Cn2c(=S)[nH]c3cc(C(=O)N4CCCCC4)ccc3c2=O)cc1,16.6% (active)
2,C[C@@H]1CN([C@@H](C)CO)C(=O)c2cc(-c3ccc(C#N)cc3)cnc2O[C@@H]1CN(C)Cc1cccnc1,-2.7%
3,O=C(NCC1CC1)[C@@H]1[C@@H](CO)[C@@H]2Cn3c(ccc(-c4ccccc4)c3=O)[C@H]1N2C(=O)C1CC1,-28%
4,C[C@@H]1CN([C@H](C)CO)S(=O)(=O)c2ccc(C#CCC3CCCC3)cc2O[C@H]1CN(C)C(=O)CC1CC1,9.26%
5,O=C(N[C@@H]1CC[C@@H](CC(=O)N2CCc3ccccc3C2)O[C@H]1CO)C1CC1,3.34%
6,O=C(Cc1ccccn1)NCC[C@H]1CC[C@@H](NS(=O)(=O)c2ccc(F)cc2)[C@H](CO)O1,-3.9%
7,CCCNC(=O)N1[C@@H](C#N)[C@H](c2ccc(-c3ccc(C(=O)N(C)C)cc3)cc2)[C@@H]1CO,4.75%
8,O=C(C[C@@H]1CC[C@H](NC(=O)Nc2ccc(F)cc2)[C@H](CO)O1)NCc1ccccn1,1.52%
9,COCC(=O)N1[C@H](CO)[C@@H](c2ccccc2)[C@H]1CN(C)C(=O)c1ccncc1,3.21%
10,C[C@H]1CN([C@@H](C)CO)C(=O)c2cc(-c3cccc(F)c3)cnc2O[C@@H]1CN(C)C(=O)c1ccccn1,0.073%
11,O=C(C1CC1)N1CC(=O)N2[C@H](CO)[C@@H](c3ccc(-c4ccccc4F)cc3)[C@@H]2C1,-3.61%
12,Cc1c(C(=O)NCC2CCCO2)sc2nc(-c3ccccc3)cn12 (centres undefined),-9.93%
13,Cc1ccc(S(=O)(=O)N(C)C[C@H]2OCCCC[C@@H](C)Oc3ccc(NC(=O)Nc4ccc(F)cc4)cc3C(=O)N([C@@H](C)CO)C[C@H]2C)cc1,-2.04%
14,Cc1cc(C(=O)Nc2nnc(C3CC3)s2)c(C)s1,-4.14%
15,C[C@@H]1CCCCO[C@@H](CN(C)S(C)(=O)=O)[C@H](C)CN([C@@H](C)CO)C(=O)c2cc(NS(=O)(=O)c3cccs3)ccc2O1,-3.17%
16,C[C@H](CO)N1C[C@H](C)[C@H](CN(C)C(=O)c2ccccn2)Oc2ncc(-c3ccccc3F)cc2C1=O,0.464%
17,OC[C@@H]1CN(Cc2cccs2)C[C@H](n2cnc3c(Nc4ccccc4)ncnc32)O1,19.4% (active)
18,Nc1nc2c(ncn2[C@@H]2O[C@H](CNCc3ccc(OCCCN4CCOCC4)cc3)[C@@H](O)[C@H]2O)c(=O)[nH]1,22.3% (active)
19,COc1ccc(Cl)cc1NC(=O)COC(=O)c1ccc(Br)o1,21% (active)
20,CCNC(=O)C[C@@H]1CC[C@H]2[C@@H](COC[C@@H](O)CN2C(=O)c2cc(Cl)cc(Cl)c2)O1,-2.11%
21,C[C@H]1CN([C@@H](C)CO)C(=O)c2cc(NC(=O)Cc3cn(C)c4ccccc34)ccc2O[C@@H]1CN(C)Cc1ccc(Cl)c(Cl)c1,22.6% (active)
22,CC(C)NC(=O)N(C)C[C@@H]1Oc2c(NC(=O)c3cnccn3)cccc2C(=O)N([C@@H](C)CO)C[C@@H]1C,-2.42%
23,Cc1ccccc1NC(=O)Cn1c(=O)n(CC2CCCO2)c(=O)c2ccccc21 (centres undefined),-0.914%

row,Structure (SMILES),inhibition
1,COc1ccc(S(=O)(=O)Nc2ccc3c(c2)C(=O)N([C@@H](C)CO)C[C@H](C)[C@@H](CN(C)S(=O)(=O)c2ccc(C)cc2)OCCCC[C@@H](C)O3)cc1,4.83%
2,C[C@@H]1CN([C@@H](C)CO)S(=O)(=O)c2ccc(/C=C/c3ccccc3)cc2O[C@H]1CN(C)Cc1cccnc1,5.97%
3,Cc1c(C(=O)NCCN2CCOCC2)sc2nc(-c3ccc(F)cc3)cn12,26.8% (active)
4,O=C(C[C@H]1C[C@H]2c3cc(NC(=O)C4CCC4)ccc3O[C@H]2[C@@H](CO)O1)NCc1ccc(Cl)cc1,0.855% (active)
5,O=C(C[C@@H]1CC[C@@H]2[C@H](COC[C@H](O)CN2S(=O)(=O)c2ccccc2)O1)N[C@H]1CCN(Cc2ccccc2)C1,-3.32%
6,O=C(Nc1ccncc1)c1ccc([N+](=O)[O-])cc1Cl,-1.67%
7,CCCNC(=O)Nc1ccc2c(c1)C(=O)N(C)C[C@H](OC)[C@H](C)CN(Cc1cccnc1)[C@@H](C)CO2,0.086%
8,CC(C)c1ccc(C=NNc2ccc([N+](=O)[O-])cn2)cc1,1.24%
9,C[C@H](CO)N1C[C@H](C)[C@@H](CN(C)Cc2ccc(C(=O)O)cc2)Oc2ccc(NC(=O)Cn3cnnn3)cc2CC1=O,0.832%
10,CCC(=O)N(C)C[C@@H]1Oc2ncc(C#CCC3CCCC3)cc2C(=O)N([C@@H](C)CO)C[C@H]1C,2.53%
11,C[C@@H](NC(=O)C[C@H]1C=C[C@H](NC(=O)C2CCOCC2)[C@H](CO)O1)c1ccccc1,2.71%
12,C[C@@H]1CN([C@H](C)CO)C(=O)c2cc(NC(=O)Nc3ccc4c(c3)OCO4)ccc2O[C@@H](C)CCCCO[C@@H]1CN(C)Cc1ccc2c(c1)OCO2,15.3% (active)
13,COc1ccc2c3c(n(C)c2c1)[C@H](CO)N(C(C)=O)CC31CN(C(=O)c2cnccn2)C1,-3.27%
14,N#Cc1c(C(F)(F)F)cc(-c2cccs2)nc1N1CCCCC1,5.73%
15,COc1cccc(S(=O)(=O)N(C)C[C@@H]2Oc3cc(C4=CCCCC4)ccc3S(=O)(=O)N([C@H](C)CO)C[C@H]2C)c1,37.3% (active)
16,CN(C)CC(=O)N[C@H]1CC[C@H](CCNC(=O)Nc2ccc(F)cc2)O[C@H]1CO,-1.16%
17,C[C@H]1CN([C@@H](C)CO)S(=O)(=O)c2ccc(C#CCN(C)C)cc2O[C@@H]1CN(C)Cc1ccc(F)cc1,-1.1%
18,O=C(Cc1cccnc1)N[C@H]1CC[C@H](CCn2cc(-c3ccccc3F)nn2)O[C@H]1CO,-1.27%
19,Clc1ncn(CCOc2ccccc2)c1Cl,-0.177%
20,C[C@H]1CN([C@@H](C)CO)S(=O)(=O)c2ccc(-c3cccc(F)c3)cc2O[C@@H]1CN(C)C,-1.74% and 0.129% and -10.4%
21,COc1ccccc1-c1nnc(NC(=O)c2cccc(N3C(=O)CCC3=O)c2)o1,1.38%
22,C[C@@H]1CN([C@@H](C)CO)C(=O)c2cc(/C=C/c3ccccc3)cnc2O[C@H]1CN(C)C(=O)Nc1ccc(C(F)(F)F)cc1,8.54%
23,COc1ccc(Br)cc1/C=N/Nc1ccc(Cl)c(C(=O)O)c1,-8.87%

row,Structure (SMILES),inhibition
1,CC(=O)N1[C@@H](CO)[C@@H](c2ccc(C3=CCCC3)cc2)C12CN(C(=O)C1CC1)C2,3.6%
2,C[C@H](CO)N1C[C@H](C)[C@H](CN(C)CC2CC2)Oc2cc(-c3ccc(F)cc3)ccc2S1(=O)=O,-4.28%
3,O=C(C[C@@H]1CC[C@H](NC(=O)c2ccncc2)[C@@H](CO)O1)Nc1ccc(-c2ccccc2)cc1,-3.04%
4,C/C=C/c1ccccc1[C@@H]1[C@@H](CO)N(S(=O)(=O)c2cccc(F)c2)[C@H]1C#N,2.5%
5,Cc1occc1C(=O)NNC(=S)NCC(C)C,19.4% (active)
6,Cn1c(CC(=O)Nc2ccc(F)cc2)nnc1SCC(=O)NC1CCCCC1,0.115%
7,O=C(Nc1ccncc1)c1ccc(Cl)c([N+](=O)[O-])c1,31.2% (active)
8,COCCN1C(=O)N[C@@H](c2ccccc2)C(C(=O)OC)=C1C,-1.66%
9,COc1ccc(S(=O)(=O)N(C)C[C@H]2OCCCC[C@@H](C)Oc3ccc(NS(=O)(=O)c4ccc(C)cc4)cc3C(=O)N([C@@H](C)CO)C[C@@H]2C)cc1,21.4% (active)
10,C[C@@H]1CN([C@@H](C)CO)C(=O)c2cc(C#C[C@@H](C)O)cnc2O[C@H]1CN(C)CC1CCOCC1,-2.03%
11,CN(C)C(=O)c1cccc(-c2ccc3n(c2=O)C[C@H]2N[C@@H]3[C@@H](C(=O)NC3CCC3)[C@@H]2CO)c1,-48.3%
12,Cc1ccc(SCCC(=O)NCc2ccccn2)cc1,-1.1%
13,COc1ccc2c3c([nH]c2c1)[C@H](CO)N(C(=O)c1ccncc1)CC31CCN(C(=O)c2ccncc2)CC1,12.6%
14,O=C(C[C@@H]1CC[C@H]2[C@@H](COC[C@@H](O)CN2C(=O)Nc2ccc(F)cc2)O1)NCC1CC1,2.85%
15,Cc1ccc(S(=O)(=O)N[C@@H]2CC[C@H](CCn3cc(-c4cccc(F)c4)nn3)O[C@@H]2CO)cc1,-2.4%
16,Cc1ccc(S(=O)(=O)N(C)C[C@H]2Oc3ccc(NC(=O)Cc4cn(C)c5ccccc45)cc3CC(=O)N([C@@H](C)CO)C[C@H]2C)cc1,16.9% (active)
17,C[C@@H]1CN([C@@H](C)CO)S(=O)(=O)c2ccc(C#CCC3CCCC3)cc2O[C@H]1CN(C)Cc1ccc(C(=O)O)cc1,17.1% (active)
18,CCCN1[C@@H]2c3ccc(C4=CCCC4)c(=O)n3C[C@@H]2[C@@H](CO)[C@@H]1C(=O)NCc1ccccn1,-0.978%
19,Cc1ccc(S(=O)(=O)N(C)C[C@@H]2Oc3ccc(N(C)C)cc3C(=O)N([C@@H](C)CO)C[C@H]2C)cc1,-7.63%
20,Cc1ccc(S(=O)(=O)N[C@H]2CC[C@@H](CC(=O)N3CCc4ccccc4C3)O[C@H]2CO)cc1,-2.83%
21,CCC(=O)Nc1ccc2c(c1)C(=O)N(C)[C@H]1CC[C@H](CC(=O)NCC3CCCCC3)O[C@H]1CO2,-3.85%
22,CCC(=O)Nc1ccc2c(c1)C(=O)N(C)C[C@@H](OC)[C@H](C)CN(Cc1ccccc1C(=O)O)[C@@H](C)CO2,2.25%
23,C[C@H]1CN([C@@H](C)CO)C(=O)Cc2cc(NS(=O)(=O)c3ccccc3)ccc2O[C@@H]1CN(C)Cc1ccc(C(=O)Nc2ccccc2N)cc1,-3.96%

# Source: PubChem BioAssay AID652115 (Broad Institute, 2013)
